# According to PubChem BioAssay AID1159580 (chemical genetic matrix, 2015):
# Several values for one entry are separate records, joined by “and”; a condition that tells them apart may be missing. Equal values may be shown once. The whole screen tested about 5,500 compounds, of which about 2,000 (36%) were called active. Another 18% or so got no clear call; they are omitted. Some of the results follow. A number with no mark means an inactive call. Rule as the data show it: active = normalized growth mostly below about 0.91 (no sharp cut-off); inconclusive = no clear call, values can overlap the other calls; inactive = mostly above about 0.92.
# Assay: chemical genetic growth profiling, strain panel (AID 1159580);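 also: tested at 20 µM; growth read once vehicle control cultures reached saturation at 30 °C; 1 = growth at the plate median or of vehicle wells; lower values mean less growth of the strain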
# Details: S. cerevisiae deletion strains, growth OD
smiles,measurement,setting,value
O=C(O)CCCCC1CCSS1 (configuration not stated),normalized growth,"locus YAL013W, strain DEP1, active compounds read low",0.97
same,normalized growth,"locus YAL021C, strain ccr4, active compounds read low",1
same,normalized growth,"locus YAL026C, strain drs2, active compounds read low",0.94
same,normalized growth,"locus YAL030W, strain snc1, active compounds read low",0.974
same,normalized growth,"locus YBL061C, strain skt5, active compounds read low",0.979
same,normalized growth,"locus YBR009C, strain hhf1, active compounds read low",0.933
same,normalized growth,"locus YBR021W, strain FUR4, active compounds read low",0.987
same,normalized growth,"locus YBR023C, strain chs3, active compounds read low",0.977
same,normalized growth,"locus YBR171W, strain sec66, active compounds read low",0.934
same,normalized growth,"locus YBR229C, strain ROT2, active compounds read low",0.953
same,normalized growth,"locus YBR231C, strain swc5, active compounds read low",0.979
same,normalized growth,"locus YBR279W, strain paf1, active compounds read low",0.978
same,normalized growth,"locus YCL011C, strain gbp2, active compounds read low",0.959
same,normalized growth,"locus YCL016C, strain dcc1, active compounds read low",0.983
same,normalized growth,"locus YCL029C, strain bik1, active compounds read low",0.993
same,normalized growth,"locus YCL061C, strain MRC1, active compounds read low",0.956
same,normalized growth,"locus YCL069W, strain vba3, active compounds read low",0.973
same,normalized growth,"locus YCR088W, strain abp1, active compounds read low",0.978
same,normalized growth,"locus YDL005C, strain med2, active compounds read low",1.02
same,normalized growth,"locus YDL035C, strain GPR1, active compounds read low",0.98
same,normalized growth,"locus YDL040C, strain nat1, active compounds read low",0.976
same,normalized growth,"locus YDL074C, strain BRE1, active compounds read low",0.99
same,normalized growth,"locus YDL101C, strain DUN1, active compounds read low",0.978
same,normalized growth,"locus YDL134C, strain PPH21, active compounds read low",0.974
same,normalized growth,"locus YDL185W, strain tfp1, active compounds read low",0.942
same,normalized growth,"locus YDL192W, strain arf1, active compounds read low",0.979
same,normalized growth,"locus YDR001C, strain nth1, active compounds read low",0.971
same,normalized growth,"locus YDR069C, strain doa4, active compounds read low",0.982
same,normalized growth,"locus YDR101C, strain arx1, active compounds read low",0.996
same,normalized growth,"locus YDR137W, strain rgp1, active compounds read low",0.883
same,normalized growth,"locus YDR150W, strain NUM1, active compounds read low",0.958
same,normalized growth,"locus YDR159W, strain sac3, active compounds read low",0.984
same,normalized growth,"locus YDR162C, strain NBP2, active compounds read low",0.938
same,normalized growth,"locus YDR195W, strain ref2",0.994
same,normalized growth,"locus YDR297W, strain sur2, active compounds read low",0.975
same,normalized growth,"locus YDR318W, strain mcm21, active compounds read low",0.992
same,normalized growth,"locus YDR334W, strain swr1, active compounds read low",0.978
same,normalized growth,"locus YDR335W, strain msn5, active compounds read low",0.97
same,normalized growth,"locus YDR388W, active compounds read low",0.985
same,normalized growth,"locus YDR392W, strain spt3, active compounds read low",0.888
same,normalized growth,"locus YDR502C, strain sam2, active compounds read low",0.975
same,normalized growth,"locus YEL003W, strain gim4, active compounds read low",0.961
same,normalized growth,"locus YEL037C, strain rad23, active compounds read low",0.976
same,normalized growth,"locus YEL061C, strain CIN8 (second series), active compounds read low",0.968
same,normalized growth,"locus YEL061C, strain CIN8, active compounds read low",0.975
same,normalized growth,"locus YER015W, strain faa2, active compounds read low",0.985
same,normalized growth,"locus YER016W, strain bim1, active compounds read low",0.983
same,normalized growth,"locus YER110C, active compounds read low",0.961
same,normalized growth,"locus YER111C, strain swi4, active compounds read low",0.963
same,normalized growth,"locus YER155C, strain BEM2 (second series), active compounds read low",0.922
same,normalized growth,"locus YER155C, strain BEM2, active compounds read low",0.989
same,normalized growth,"locus YER167W, strain BCK2, active compounds read low",0.981
same,normalized growth,"locus YFR010W, strain ubp6, active compounds read low",0.962
same,normalized growth,"locus YGL078C, strain dbp3, active compounds read low",0.981
same,normalized growth,"locus YGL086W, strain mad1, active compounds read low",0.97
same,normalized growth,"locus YGL167C, strain pmr1, active compounds read low",0.95
same,normalized growth,"locus YGL173C, strain kem1, active compounds read low",0.973
same,normalized growth,"locus YGL227W, strain vid30, active compounds read low",0.965
same,normalized growth,"locus YGL240W, strain doc1, active compounds read low",0.956
same,normalized growth,"locus YGL248W, strain PDE1, active compounds read low",0.981
same,normalized growth,"locus YGL253W, strain hxk2, active compounds read low",0.992
same,normalized growth,"locus YGR078C, strain PAC10, active compounds read low",0.999
same,normalized growth,"locus YGR135W, strain pre9, active compounds read low",0.982
same,normalized growth,"locus YGR229C, strain SMI1, active compounds read low",1.01
same,normalized growth,"locus YGR252W, strain gcn5, active compounds read low",0.873
same,normalized growth,"locus YHR013C, strain ard1, active compounds read low",0.935
same,normalized growth,"locus YHR027C, strain rpn1, active compounds read low",0.987
same,normalized growth,"locus YHR030C, strain SLT2, active compounds read low",0.98 and 0.943
same,normalized growth,"locus YHR079C, strain IRE1 (second series), active compounds read low",0.984
same,normalized growth,"locus YHR079C, strain IRE1, active compounds read low",0.383 (active)
same,normalized growth,"locus YHR094C, strain hxt1, active compounds read low",0.981
same,normalized growth,"locus YHR129C, strain ARP1, active compounds read low",0.997
same,normalized growth,"locus YHR142W, strain chs7, active compounds read low",1.02
same,normalized growth,"locus YHR200W, strain rpn10, active compounds read low",0.991
same,normalized growth,"locus YIL066C, strain RNR3, active compounds read low",0.985
same,normalized growth,"locus YIL073C, strain SPO22, active compounds read low",0.978
same,normalized growth,"locus YIL125W, strain kgd1, active compounds read low",0.99
same,normalized growth,"locus YIR030C, strain dcg1, active compounds read low",0.978
same,normalized growth,"locus YJL092W, strain hpr5, active compounds read low",0.972
same,normalized growth,"locus YJL095W, strain BCK1 (second series), active compounds read low",0.975
same,normalized growth,"locus YJL095W, strain BCK1, active compounds read low",1.03 and 0.902
same,normalized growth,"locus YJL115W, strain asf1, active compounds read low",0.978
same,normalized growth,"locus YJL129C, strain trk1, active compounds read low",0.91
same,normalized growth,"locus YJL134W, strain LCB3, active compounds read low",0.977
same,normalized growth,"locus YJL154C, strain vps35, active compounds read low",0.975
same,normalized growth,"locus YJL164C, strain tpk1, active compounds read low",0.967
same,normalized growth,"locus YJL166W, strain qcr8, active compounds read low",0.976
same,normalized growth,"locus YJL168C, strain set2, active compounds read low",0.992
same,normalized growth,"locus YJL187C, strain SWE1 (second series), active compounds read low",0.992
same,normalized growth,"locus YJL187C, strain SWE1, active compounds read low",0.973
same,normalized growth,"locus YJR043C, strain POL32, active compounds read low",1.01
same,normalized growth,"locus YJR066W, strain TOR1, active compounds read low",0.812 (active)
